# Data reported in ChEMBL document CHEMBL3988442, “University of Dundee, Small-Polar-MMV Screening Library” (2021).
# Among all 48,000 compounds or so, about 13,000 (27%) showed an effect of 50% or more. Some of the results follow.
# Test system: Wolbachia pipientis
# Assay: Anti-Wolbachia Cell-Based Screen
# Format: functional
# Design: scale not given: in the data most compounds retested in dose-response had high values
# Conditions: 5 µM
row,SMILES,Percent Effect [%]
1,Cn1cc(S(=O)(=O)Nc2ccc(Cl)cn2)cc1C(N)=O,6.201
2,Cc1cc(C(=O)N2C[C@@H]3[C@@H](CN(C)CCCn4cccn4)[C@@H]3C2)c(C)o1,2.079
3,Cc1ccc(CN2CCc3nnc(COCCN(C)C)n3CC2)o1.O=C(O)C(F)(F)F.O=C(O)C(F)(F)F,95.05
4,CCCS(=O)(=O)NC(=O)c1ccc(CC)o1,-1.389
5,CC(C)c1ncc(CN2CCC(c3n[nH]cc3C(=O)N(C)C)C2)cn1 (stereo unspecified),128.3
6,CCNC(=O)NC(C)(C)C(=O)NCc1cccc(N2CC=CC2)c1,1.796
7,CCC1CN(CCCO)c2ccccc2O1 (stereo unspecified),49.62
8,O=C1CC(NS(=O)(=O)N2CCOCC2)CN1Cc1ccc(F)cc1 (stereo unspecified),-0.715
9,COc1cccc(N2CCC(N3CCOC(C(F)(F)F)C3)CC2)c1 (stereo unspecified),11
10,Cc1nn(C)c(C)c1C1CCCN1C(=O)c1ccc(CN(C)C)cc1 (stereo unspecified),0.5484
11,CCOCC1CN(S(C)(=O)=O)Cc2cnn(CC3CCOCC3)c21.O=C(O)C(F)(F)F (stereo unspecified),-18.06
12,CCN(CC)C(=O)CN1CCC2(C=Cc3cc(Cl)c(C)cc3O2)CC1,113.1
13,CS(=O)(=O)NCc1ccc2c(c1)CCC2,-9.378
14,Cc1cc(C)nc(CNC(=O)C(c2cccnc2)N2CCOCC2)n1 (stereo unspecified),12.66
15,Cc1nn(C)cc1C(=O)N1CCCC(n2nnc3cc(F)ccc32)C1 (stereo unspecified),70.61
16,Cn1cnc2ccc(NC(=O)CCCn3cccn3)cc2c1=O,106.9
17,CC(C)(C)C(=O)NCCC(=O)N1CCC(Nc2cccnn2)CC1,101.9
18,COCCN1CCOCC2(CCN(c3cnccn3)CC2)C1.O=C(O)C(F)(F)F,-15.76
19,COc1nc2c(cc1C(=O)NCc1nc(CSC)no1)CCC2,-10.56
20,Cc1ccc(C(=O)N2CCSCC2)cc1N1CCNC1=O,-1.525
21,O=C(O)CCCC(=O)N1CCC(c2noc3cc(F)ccc23)CC1,110.7
22,Cc1cnccc1N1CCN(C(=O)CCCN2CCCCC2)CC1,-8.637
23,Cc1cc(C(=O)N2CCc3nc(N4CCOCC4)nc(C)c3C2)c(C)o1.O=CO,94.45
24,CN(C)C(=O)CS(=O)(=O)Cc1cc(Cl)c2c(c1)OCO2,2.003
25,NCC1Cc2cc(-c3nccc(N4CCC(O)CC4)n3)cc(Cl)c2O1 (stereo unspecified),-10.94
26,CN(CC(O)C1CC1)C(=O)Nc1ccc(F)c(-n2cccc2)c1 (stereo unspecified),2.69

row,SMILES,Percent Effect [%]
1,O=C(CCc1cc(O)no1)N1CCC(Cc2ccc(F)cc2)CC1,-4.234
2,Cc1cc(Cl)ccc1C(=O)N[C@H]1CN(S(C)(=O)=O)C[C@@H]1C1CC1,11.67
3,CCN1CCC(CNC(=O)NCc2cc(-c3ccc(C)cc3)no2)C1 (stereo unspecified),6.048
4,O=C(CCNC(=O)c1ccoc1)Nc1cc(F)ccc1F,-1.29
5,CC(CCc1cccc(F)c1)NC(=O)NCc1ncnn1C (stereo unspecified),-8.39
6,COc1cccc(NC(=O)N(CCO)Cc2ccsc2)c1,1.126
7,O=C1C[C@H]2[C@H](CCN2C(=O)c2ccno2)N1CC1CC1,88.14
8,O=C1NCCCC12CCN(Cc1ccc(SC3CCCCC3)o1)C2 (stereo unspecified),4.336
9,Cc1noc(CCCc2nc(C3CCOC3)no2)n1 (stereo unspecified),78.93
10,CC(C)Cc1noc(CN2CCN(CCO)CC2)n1,-13.58
11,CS(=O)(=O)NC1CCCN(C(=O)NCc2cccnc2)C1 (stereo unspecified),-6.706
12,CN1CCOC(CNCc2cccc(OCc3ccccn3)c2)C1 (stereo unspecified),-19.83
13,CS(=O)(=O)c1nccn1Cc1ccc(Cl)cc1,-5.692
14,O=S(=O)(c1c(Cl)nc2sccn12)N1CCC2(CCNCC2)C1,-2.285
15,O=C(CCc1ccccc1)N1CCC(N2CCNC2=O)CC1,0.2283
16,CCOc1cc(CNCc2nc(C)cc(=O)[nH]2)c(Cl)cc1OC(C)C,-17.65
17,c1ccc(CNCC2Cn3nncc3CO2)nc1 (stereo unspecified),-9.384
18,Cc1cnn(-c2ccc(C(=O)N3CCCC(n4ccnc4C)C3)cc2)c1 (stereo unspecified),110
19,Cc1cc(-c2ccc(C(C)N3CCCCC3)cc2)cnc1N (stereo unspecified),11.64
20,CCCN1CCN(Cc2cn(CCC(N)=O)c3ccccc23)CC1,5.612
21,Cc1cc(C(=O)N2CCCC(c3cc(=O)nc4n3CCC4)C2)on1 (stereo unspecified),100.5
22,CN(C)C(=O)CN1CCC2(CCCN(Cc3ccoc3)C2)C1=O (stereo unspecified),-23.42
23,CC(C)CNC(=O)c1nc2c(s1)CCN(C(=O)c1ccc(Cl)cc1)CC2,-4.208
24,Cc1ccccc1CN1CCC2(CC1)CN(S(=O)(=O)c1ccccc1)C2.O=C(O)C(F)(F)F,-17.23
25,COc1cc(CNCc2c(C)nn(C)c2N(C)C)ccc1C,5.351
26,COCC(=O)N1CCn2c(Cn3cncn3)cnc2C1C (stereo unspecified),79.44

row,SMILES,Percent Effect [%]
1,Cc1cc(NC(=O)Cc2ccc3c(c2)OCO3)n(C)n1,120.5
2,Cn1ncc2c(=O)[nH]c(N3CCCC3c3cccc(Cl)c3)nc21 (stereo unspecified),-9.423
3,CCOCC(=O)NCCc1ccc(I)s1,-15.02
4,CN(CC(=O)N1CCCC1c1noc(C2CC2)n1)S(C)(=O)=O (stereo unspecified),-4.579
5,Cc1ccc2cc(C(=O)N3CCN(S(C)(=O)=O)CC3)[nH]c2c1,-2.597
6,CC(=O)N1CCCCC1c1nc(C)cc(-c2ccccc2C(=O)O)n1 (stereo unspecified),100.6
7,CCOC(=O)[C@@H]1CN2CCNC[C@@H]2[C@H]1c1ccccc1,110.8
8,COc1ccc2c(=O)n(CC3CCCN(C)C3)ccc2c1OC (stereo unspecified),-1.973
9,CCOc1ccccc1C(=O)N1CCCC(c2nccn2CCOC)C1 (stereo unspecified),-0.2171
10,O=C(CCn1cncn1)NC1CCc2nccn2C1 (stereo unspecified),104.2
11,CC(C)(C)N1CCN(C(=O)Nc2cc(C(F)(F)F)c[nH]c2=O)CC1,82.7
12,CC(C)N1CCO[C@H]2CN(S(=O)(=O)c3ccc(C#N)cc3)C[C@H]21,-6.179
13,CC(C)n1cnnc1CN(C)C(=O)C1CCCN(CC(N)=O)C1 (stereo unspecified),92.86
14,N#Cc1ccc(CNC(=O)NCCNC(=O)C2CCCC2)c(F)c1,4.725
15,Cc1cc(CNC(=O)c2cccs2)ccc1S(C)(=O)=O,-1.482
16,CCN(CCCNc1ncnc2cc(F)c(F)cc12)S(C)(=O)=O,-17.06
17,COc1cccc(S(=O)(=O)CCNCCn2cccn2)c1,2.314
18,CC(C)NC(=O)CCN1CCC(C(=O)c2cc(F)ccc2F)CC1,-38.81
19,Cc1nc[nH]c1CN1CCCC(CNC(=O)c2ccncn2)C1 (stereo unspecified),-3.697
20,COCCN1CCC(NCc2ccc(C#N)cc2)C1 (stereo unspecified),-5.015
21,CN(C)CC1CSCCCN1S(=O)(=O)c1ccc(C(F)(F)F)cc1 (stereo unspecified),1.872
22,c1cncc(CN(Cc2ccsc2)Cc2ccc(C3CCCCO3)o2)c1 (stereo unspecified),-4.94
23,Cc1cc(Nc2nc(C)cc(C)n2)cc(C2CCCN2)n1 (stereo unspecified),104
24,Cc1ccc(-n2nnc(C(=O)NC(C)C)c2C2CC2)cc1,124.2
25,Cc1cc(C)n(CC2CN(CC(=O)Nc3nncs3)CCO2)n1 (stereo unspecified),-6.247
26,CCNC(=O)N1CCCC(C(=O)c2cccc(OC(C)C)c2)C1 (stereo unspecified),17.22

row,SMILES,Percent Effect [%]
1,CC(C)Oc1cccc(C(=O)C2CCCN(C(=O)c3cncs3)C2)c1 (stereo unspecified),11.61
2,CCCN(C(=O)c1ccncc1)c1nc2c(s1)CCc1c-2cnn1C,62.27
3,Cn1ccc2c(C(=O)N3CCC4(CCOC4)C3)cccc21 (stereo unspecified),-11.85
4,COc1ccccc1NCc1cscn1.Cl,-2.575
5,CCN(Cc1ccncc1)Cc1cn(-c2ccccc2)nn1,-1.691
6,CCCn1cc(-c2cc(C(=O)N(C)C)c3ccc(C)cc3n2)cn1,103.4
7,CC(C)(C)OC(=O)N1CCCN1C(=O)c1cccc2cc[nH]c12,-15.66
8,Cc1cccc(C(=O)N2CCn3cc(CNC(=O)CC4CC4)nc3C2)n1,2.995
9,Cc1ccc(-c2nc(CC(=O)N3CCCC(NC(=O)C(C)C)C3)cs2)o1 (stereo unspecified),6.035
10,Cc1cc(C(=O)N2CCc3c(ncn3CCc3ccccc3)C2)on1,8.742
11,Cc1ccccc1[C@@H]1CN(Cc2nc3ncccn3n2)C[C@H]1C(=O)O,-5.6
12,CNC(=O)Cc1noc(Cc2ccc3c(c2)CCCC3)n1,11.56
13,Cc1cnc(N2CCCC3(COCCN(c4nccs4)C3)C2)nc1 (stereo unspecified),-8.565
14,CCN1CCn2c(C)cnc2C12CCN(C(=O)NCC(C)C)CC2.O=C(O)C(F)(F)F,99.78
15,COC(=O)N1CCCC(NC(=O)NCc2cccc(C)n2)C1 (stereo unspecified),-5.43
16,CCc1cnc(N2CCC(=O)N(CC3CC3)C(C(C)C)C2)nc1 (stereo unspecified),-22.71
17,COc1ncc(C(=O)N2CCCC3(C=Cc4ccccc4O3)CC2)cn1 (stereo unspecified),1.868
18,Cc1ccc(F)cc1S(=O)(=O)NCc1[nH]ncc1Br,-6.756
19,Fc1ccc(CN2CCO[C@H]3[C@H](OCCN4CCCC4)CC[C@@H]32)cc1.O=C(O)C(F)(F)F.O=C(O)C(F)(F)F,-15.45
20,CCCc1n[nH]c(C2CN(CCc3cccs3)CCO2)n1 (stereo unspecified),119.2
21,CN(CC(=O)Nc1nc2c(s1)CCCCCC2)C(=O)c1ccco1,-14.29
22,O=C(C1CCCC1)N1CC[C@]2(O)CCN(Cc3ncccn3)C[C@@H]2C1,-5.051
23,FC(F)(F)c1cc(C2CCNCC2)nc(-c2ccsc2)n1,147.1
